# Hit rate of the full screen: of about 5,500 compounds, about 2,000 (36%) were called active. Another 18% or so got no clear call; they are omitted. The list shows a part of the results. A number with no mark means an inactive call. No stated cut-off is given here; in the data, active means normalized growth mostly below about 0.91 (no sharp cut-off); inconclusive means no clear call, values can overlap the other calls; inactive means mostly above about 0.92.
# Test: chemical genetic growth profiling, strain panel (AID 1159580);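 further: tested at 20 µM; growth read once vehicle control cultures reached saturation at 30 °C; 1 = growth at the plate median or of vehicle wells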
# Details: growth OD
smiles,measurement,setting,value
CC(=O)[C@@]1(O)CCC2C3CCC4=CC(=O)CC[C@]4(C)C3CC[C@@]21C (stereo partly drawn),normalized growth,"S. cerevisiae deletion strains, locus YJR066W, strain TOR1, stronger effect = lower value",0.93
same,normalized growth,"S. cerevisiae deletion strains, locus YKL009W, strain mrt4, stronger effect = lower value",0.995
same,normalized growth,"S. cerevisiae deletion strains, locus YKL068W, stronger effect = lower value",1.01
same,normalized growth,"S. cerevisiae deletion strains, locus YKL085W, strain MDH1 (second series), stronger effect = lower value",1.02
same,normalized growth,"S. cerevisiae deletion strains, locus YKL085W, strain MDH1, stronger effect = lower value",1.02
same,normalized growth,"S. cerevisiae deletion strains, locus YKL160W, strain elf1, stronger effect = lower value",0.997
same,normalized growth,"S. cerevisiae deletion strains, locus YKL190W, strain CNB1, stronger effect = lower value",0.998
same,normalized growth,"S. cerevisiae deletion strains, locus YKR001C, strain vps1, stronger effect = lower value",1.06
same,normalized growth,"S. cerevisiae deletion strains, locus YKR026C, strain gcn3, stronger effect = lower value",0.966
same,normalized growth,"S. cerevisiae deletion strains, locus YKR091W, strain srl3, stronger effect = lower value",0.991
same,normalized growth,"S. cerevisiae deletion strains, locus YLL001W, strain dnm1, stronger effect = lower value",0.98
same,normalized growth,"S. cerevisiae deletion strains, locus YLL026W, stronger effect = lower value",0.994
same,normalized growth,"S. cerevisiae deletion strains, locus YLL041C, strain sdh2, stronger effect = lower value",0.99
same,normalized growth,"S. cerevisiae deletion strains, locus YLR027C, strain aat2, stronger effect = lower value",1
same,normalized growth,"S. cerevisiae deletion strains, locus YLR039C, strain RIC1, stronger effect = lower value",0.841
same,normalized growth,"S. cerevisiae deletion strains, locus YLR058C, strain SHM2, stronger effect = lower value",0.987
same,normalized growth,"S. cerevisiae deletion strains, locus YLR102C, strain apc9, stronger effect = lower value",1.01
same,normalized growth,"S. cerevisiae deletion strains, locus YLR113W, strain HOG1, stronger effect = lower value",0.97
same,normalized growth,"S. cerevisiae deletion strains, locus YLR221C, strain rsa3, stronger effect = lower value",1
same,normalized growth,"S. cerevisiae deletion strains, locus YLR258W, strain gsy2, stronger effect = lower value",0.993
same,normalized growth,"S. cerevisiae deletion strains, locus YLR262C, strain YPT6 (second series), stronger effect = lower value",0.823 (active)
same,normalized growth,"S. cerevisiae deletion strains, locus YLR262C, strain YPT6, stronger effect = lower value",0.805
same,normalized growth,"S. cerevisiae deletion strains, locus YLR268W, strain sec22, stronger effect = lower value",1.01
same,normalized growth,"S. cerevisiae deletion strains, locus YLR320W, strain mms22, stronger effect = lower value",0.939
same,normalized growth,"S. cerevisiae deletion strains, locus YLR330W, strain CHS5, stronger effect = lower value",1
same,normalized growth,"S. cerevisiae deletion strains, locus YLR342W, strain FKS1 (second series), stronger effect = lower value",0.987
same,normalized growth,"S. cerevisiae deletion strains, locus YLR342W, strain FKS1, stronger effect = lower value",0.989
same,normalized growth,"S. cerevisiae deletion strains, locus YLR357W, strain rsc2, stronger effect = lower value",1.01
same,normalized growth,"S. cerevisiae deletion strains, locus YLR370C, strain arc18, stronger effect = lower value",0.984
same,normalized growth,"S. cerevisiae deletion strains, locus YLR371W, strain rom2, stronger effect = lower value",1.01
same,normalized growth,"S. cerevisiae deletion strains, locus YLR384C, strain iki3, stronger effect = lower value",1.01
same,normalized growth,"S. cerevisiae deletion strains, locus YLR418C, strain cdc73, stronger effect = lower value",1.01
same,normalized growth,"S. cerevisiae deletion strains, locus YML016C, strain PPZ1, stronger effect = lower value",0.986
same,normalized growth,"S. cerevisiae deletion strains, locus YML032C, strain rad52, stronger effect = lower value",0.981
same,normalized growth,"S. cerevisiae deletion strains, locus YML120C, strain ndi1, stronger effect = lower value",1.01
same,normalized growth,"S. cerevisiae deletion strains, locus YML124C, strain tub3, stronger effect = lower value",1
same,normalized growth,"S. cerevisiae deletion strains, locus YMR058W, strain fet3, stronger effect = lower value",0.996
same,normalized growth,"S. cerevisiae deletion strains, locus YMR078C, strain ctf18, stronger effect = lower value",0.992
same,normalized growth,"S. cerevisiae deletion strains, locus YMR125W, strain sto1, stronger effect = lower value",0.984
same,normalized growth,"S. cerevisiae deletion strains, locus YMR129W, stronger effect = lower value",0.982
same,normalized growth,"S. cerevisiae deletion strains, locus YMR205C, strain PFK2, stronger effect = lower value",0.957
same,normalized growth,"S. cerevisiae deletion strains, locus YMR223W, strain ubp8, stronger effect = lower value",0.995
same,normalized growth,"S. cerevisiae deletion strains, locus YMR231W, strain pep5, stronger effect = lower value",0.996
same,normalized growth,"S. cerevisiae deletion strains, locus YMR307W, strain GAS1, stronger effect = lower value",0.97
same,normalized growth,"S. cerevisiae deletion strains, locus YNL067W, strain RPL9B, stronger effect = lower value",0.999
same,normalized growth,"S. cerevisiae deletion strains, locus YNL071W, strain lat1, stronger effect = lower value",1
same,normalized growth,"S. cerevisiae deletion strains, locus YNL183C, strain NPR1, stronger effect = lower value",0.907
same,normalized growth,"S. cerevisiae deletion strains, locus YNL209W, strain ssb2, stronger effect = lower value",0.995
same,normalized growth,"S. cerevisiae deletion strains, locus YNL233W, strain BNI4, stronger effect = lower value",1
same,normalized growth,"S. cerevisiae deletion strains, locus YNL248C, strain rpa49, stronger effect = lower value",0.999
same,normalized growth,"S. cerevisiae deletion strains, locus YNL250W, strain rad50, stronger effect = lower value",1.01
same,normalized growth,"S. cerevisiae deletion strains, locus YNL271C, strain bni1, stronger effect = lower value",1
same,normalized growth,"S. cerevisiae deletion strains, locus YNL298W, strain CLA4, stronger effect = lower value",1.01
same,normalized growth,"S. cerevisiae deletion strains, locus YNL307C, strain MCK1, stronger effect = lower value",1.01
same,normalized growth,"S. cerevisiae deletion strains, locus YNL322C, strain KRE1 (second series), stronger effect = lower value",0.996
same,normalized growth,"S. cerevisiae deletion strains, locus YNL322C, strain KRE1, stronger effect = lower value",0.994
same,normalized growth,"S. cerevisiae deletion strains, locus YNR049C, strain mso1, stronger effect = lower value",0.988
same,normalized growth,"S. cerevisiae deletion strains, locus YNR052C, strain pop2, stronger effect = lower value",1
same,normalized growth,"S. cerevisiae deletion strains, locus YOL012C, strain htz1",0.769
same,normalized growth,"S. cerevisiae deletion strains, locus YOL147C, strain pex11, stronger effect = lower value",1.01
same,normalized growth,"S. cerevisiae deletion strains, locus YOR001W, strain rrp6, stronger effect = lower value",1
same,normalized growth,"S. cerevisiae deletion strains, locus YOR061W, strain CKA2, stronger effect = lower value",0.993
same,normalized growth,"S. cerevisiae deletion strains, locus YOR069W, strain VPS5, stronger effect = lower value",0.996
same,normalized growth,"S. cerevisiae deletion strains, locus YOR070C, strain gyp1, stronger effect = lower value",0.994
same,normalized growth,"S. cerevisiae deletion strains, locus YOR080W, strain dia2, stronger effect = lower value",0.991
same,normalized growth,"S. cerevisiae deletion strains, locus YOR083W, strain WHI5, stronger effect = lower value",1
same,normalized growth,"S. cerevisiae deletion strains, locus YOR106W, strain vam3, stronger effect = lower value",1.02
same,normalized growth,"S. cerevisiae deletion strains, locus YOR136W, strain idh2, stronger effect = lower value",1.01
same,normalized growth,"S. cerevisiae deletion strains, locus YOR144C, strain elg1, stronger effect = lower value",1
same,normalized growth,"S. cerevisiae deletion strains, locus YOR184W, strain ser1, stronger effect = lower value",0.943
same,normalized growth,"S. cerevisiae deletion strains, locus YOR231W, strain MKK1, stronger effect = lower value",0.965
same,normalized growth,"S. cerevisiae deletion strains, locus YOR265W, strain rbl2, stronger effect = lower value",1
same,normalized growth,"S. cerevisiae deletion strains, locus YOR270C, strain vph1, stronger effect = lower value",0.974
same,normalized growth,"S. cerevisiae deletion strains, locus YOR290C, strain snf2, stronger effect = lower value",0.953
same,normalized growth,"S. cerevisiae deletion strains, locus YOR316C, strain cot1, stronger effect = lower value",1
same,normalized growth,"S. cerevisiae deletion strains, locus YPL051W, strain arl3, stronger effect = lower value",0.995
same,normalized growth,"S. cerevisiae deletion strains, locus YPL055C, strain LGE1, stronger effect = lower value",1.02
same,normalized growth,"S. cerevisiae deletion strains, locus YPL078C, strain atp4, stronger effect = lower value",0.997
same,normalized growth,"S. cerevisiae deletion strains, locus YPL106C, strain sse1, stronger effect = lower value",1.02
same,normalized growth,"S. cerevisiae deletion strains, locus YPL240C, strain hsp82, stronger effect = lower value",0.987
same,normalized growth,"S. cerevisiae deletion strains, locus YPL241C, strain CIN2, stronger effect = lower value",0.995
same,normalized growth,"S. cerevisiae deletion strains, locus YPL256C, strain CLN2, stronger effect = lower value",0.96
same,normalized growth,"S. cerevisiae deletion strains, locus YPR119W, strain clb2, stronger effect = lower value",1
same,normalized growth,"S. cerevisiae deletion strains, locus YPR141C, strain kar3, stronger effect = lower value",0.992
same,normalized growth,"S. cerevisiae deletion strains, locus YPR163C, strain tif3, stronger effect = lower value",0.998
same,normalized growth,"S. cerevisiae deletion strains, locus YPR167C, strain met16, stronger effect = lower value",1
same,normalized growth,"S. cerevisiae deletion strains, strain wtn01, stronger effect = lower value",1.05
same,normalized growth,"S. cerevisiae strains, strain wild type, stronger effect = lower value",0.991
